Rows were chosen to be rich in hits. Some 4.8% of all compounds tested hit in one or more screens of this group.
DAX1 inh-1 – inhibitors of human orphan nuclear receptor DAX1 (NR0B1) | P51843 | HEK293 Gal4-DAX1 luciferase reporter, luminescence | inhibition, % at 6.75 µM | hit rate 0.99% among 340,000 | AID 504766;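 active = inhibition above the mean over all tested compounds plus 3 SD, cut at about 4.2% in these data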;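 also: inhibition shows as a rise in luminescence from relieved DAX1 repression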
Target sequence (P51843 207-470 limits assumed): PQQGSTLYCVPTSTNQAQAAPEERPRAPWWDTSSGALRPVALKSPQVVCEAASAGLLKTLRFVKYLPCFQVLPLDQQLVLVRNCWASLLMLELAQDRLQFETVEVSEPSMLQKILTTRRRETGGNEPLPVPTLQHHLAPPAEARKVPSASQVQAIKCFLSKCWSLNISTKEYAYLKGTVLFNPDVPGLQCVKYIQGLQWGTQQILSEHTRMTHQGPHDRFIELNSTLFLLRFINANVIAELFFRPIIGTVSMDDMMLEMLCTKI
SMARCA2 activ – activators of SMARCA2 function; activation, % at 9.1 µM; AID 652017; hit rate 1% among 370,000; MG213 cells, MMTV-luciferase reporter, dexamethasone, overnight; in the data active = activation above about 7.8%
DAX1 inh-2 – inhibitors of DAX1 repression of SF-1 activated StAR promoter; HEK293T StAR-luciferase reporter, SF-1/DAX-1 repression relief; inhibition, % at 6.8 µM; hit rate 1.1% among 370,000; AID 652010;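 active = inhibition above the mean over all tested compounds plus 3 SD, cut at about 3.6% in these data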;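 also: higher inhibition means more luminescence from relief of DAX-1 repression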
ssDAF12 agonist – activates DAF-12 receptor from parasite S. stercoralis; HEK293 ssDAF-12/GRIP1 lit1-tk-luc reporter, luminescence; % of 3 µM dafachronic acid response; activation, % at 6.8 µM; hit rate 1% among 370,000; AID 652126;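 active = activation above the mean over all tested compounds plus 3 SD, cut at about 0.9% in these data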
hgDAF-12 ag – hgDAF-12 agonism, primary luciferase screen; activation, % at 6.8 µM; hit rate 1.8% among 370,000; HEK293 GAL4-hgDAF12 UAS-luciferase reporter, agonist luminescence; normalized to butyrate control; AID 687014;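 active = activation above a cutoff set at the mean of all screened compounds plus 3 SD, cut at about 10% in these data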
hcDAF12 agonist – activators of H. contortus DAF-12 nuclear receptor | HEK293 hcDAF-12 lit1-tk-luc reporter, luminescence; 0% DMSO, 100% Δ7-dafachronic acid | hit rate 1.4% among 370,000 | AID 652067 | activation, % at 6.8 µM;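 active = activation above the mean of all tested compounds plus 3 SD, cut at about 5.5% in these data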
Of the large screens only hits and unclear results are named; the others gave an inactive call.

Cc1cc(C)n2c(SCc3ccc(C#N)cc3)nnc2n1	none
CCCN1CCC(=O)N(CCSc2ccccc2)CC1	hgDAF-12 ag 11
COc1ccc(OCC(=O)Nc2ccc3c(c2)nc2n3CCSC2)cc1	none
CCc1ccc(Nc2nnc(SCC(=O)Nc3cccc(S(=O)(=O)NC4=NCCCCC4)c3)s2)cc1	hgDAF-12 ag 12
O=C(CCN1C(=O)/C(=C/c2ccccc2)SC1=S)NNC(=O)c1cccnc1	none
C[C@@H]1ON(C)[C@H]2C[C@H]3c4[nH]c5ccccc5c4CCN3C[C@@H]12	ssDAF12 agonist 1.4
O=C(Nc1nccs1)c1cc2c(s1)-c1ccccc1OC2	hgDAF-12 ag 10
O=C(c1cc2ccccc2oc1=O)N(Cc1cccs1)Cc1cccs1	none
COC(=O)c1ccccc1NC(=O)C12CCC(C)(C(=O)O1)C2(C)C (stereo not given)	ssDAF12 agonist 1.9
Cn1cnc(S(=O)(=O)Nc2ccc(C(F)(F)F)cc2)c1	none
CCOC(=O)C1CCN(C(=O)c2cccc(S(=O)(=O)N(C)C3CCCCC3)c2)CC1	none
O=C(NCC1COc2ccccc2O1)c1ccc(NC(=O)c2cccc(F)c2F)cc1 (stereo not given)	none (no result: DAX1 inh-1)
O=C(NS(=O)(=O)Nc1ccccn1)c1c[nH]c2ccccc12	ssDAF12 agonist 1.0
O=C(c1ccccc1)c1cnc(Nc2ccccc2Cl)s1	DAX1 inh-1 6.8 (no result: SMARCA2 activ, DAX1 inh-2, ssDAF12 agonist, hgDAF-12 ag, hcDAF12 agonist)
Cc1c2ccccc2nc2c(F)c(N(C)C)c(F)c(F)c12	hcDAF12 agonist 5.8
CCOc1ccc2nc(NC(=O)CN3CCN(C)CC3)sc2c1	none
O=C(O)CC(NC(=O)Cc1ccc([N+](=O)[O-])cc1)c1ccc2c(c1)OCO2 (stereo not given)	DAX1 inh-1 4.4
Cc1cccc(S(=O)(=O)NCCC(=O)OCC(=O)Nc2ccc(C#N)cc2)c1	none
CC(C)(C)c1ccc(C(=O)Nn2cnnc2)cc1	ssDAF12 agonist 1.0
COC(=O)c1ccc2nc(-c3cccc(Cl)c3)c(Cc3cccc(Cl)c3)n2c1	ssDAF12 agonist 0.9 (no result: DAX1 inh-1)
CCOC(=O)C1=C(C)C2C3C(=O)N(c4cc(C)ccc4C)C(=O)C3C1(C)C1C(=O)N(c3cc(C)ccc3C)C(=O)C21 (stereo not given)	none
Cc1c(NC(=O)CSc2ncnc3c2cnn3-c2ccccc2)c(=O)n(-c2ccccc2)n1C	none
COc1ccc(/C=N/NC(=O)c2ccc3c(c2)OCO3)cc1	none
CCOc1ccc2nc(NC(=O)Cn3[nH]c(=O)c4ccccc4c3=O)sc2c1	DAX1 inh-1 6.8, hgDAF-12 ag 11
Cc1cc(N)n2ncc(-c3ccccc3)c2n1	hgDAF-12 ag 11
CCOc1ccc2nc(NC(=O)Cc3cccs3)sc2c1	none (no result: SMARCA2 activ, DAX1 inh-2, ssDAF12 agonist, hgDAF-12 ag, hcDAF12 agonist)
CCOc1ccc(N=c2scc(-c3ccc(OC)cc3)n2CCO)cc1	none
COc1ccc(CCNC(=O)C/C(C)=N/NC(=O)C23CC4CC(CC(C4)C2)C3)cc1OC	ssDAF12 agonist 0.9
CC1(C)CC(=O)c2cnc(N3CCc4ccccc43)nc2C1	hcDAF12 agonist 6.4
Clc1ccccc1N/N=C/c1ccc2c(c1)OCO2	DAX1 inh-1 4.3
CN(CC(=O)N1CCN(c2ncccn2)CC1)S(=O)(=O)c1ccc(Cl)cc1	ssDAF12 agonist 2.2
COc1ccc(C2NN=C(c3ccc(C)cc3)S2)cc1 (stereo not given)	none
O=C(CCSc1ccccc1Cl)Nc1cccc([N+](=O)[O-])c1	hgDAF-12 ag 11
O=[N+]([O-])c1ccc(Nc2ccc(F)cc2)nc1	none
CCn1cc(Cl)c(C(=O)Nc2nccs2)n1	hcDAF12 agonist 6.4
O=C1CCN(Cc2ccccc2)C=C1c1ccc(Cl)cc1	none
C[C@@H](C(=O)Nc1nccs1)N1C(=O)C2CC=CCC2C1=O (stereo not given in full)	DAX1 inh-1 4.8
O=C(O)CN1C(=O)C=CC1=O	DAX1 inh-1 4.7
CCOC(=O)N1CCC(N(C(=O)Nc2ccc(Cl)c(Cl)c2)C(C)CC)CC1 (stereo not given)	none
Cc1ccc(CONC(=O)c2ccc(OC(F)F)cc2)cc1	none
COc1ccc(C(=O)C(=NNc2ccccc2)c2ccc(OC)cc2)cc1	none
C=CCNC(=S)NNc1nc2c(c(=O)[nH]1)C1(CCCC1)Cc1ccccc1-2	none
COC(=O)c1ccc(-c2ccc(/C=N/NC(=O)CC3(C)OCCCO3)o2)cc1	SMARCA2 activ 7.8
COC(=O)c1cc2c(c3c4cc(F)ccc4n(C(=O)c4ccccc4)c13)C(=O)N(Cc1ccco1)C2	none (no result: DAX1 inh-1)
